The record followed here is PubChem BioAssay.

A short description of assay [1]: anti-His antibody binders, primary screen, artefact control for SMM control protein annotation, biochemical, small-molecule microarray, 635 nm fluorescence (AID 1128).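 Further: score merges feature fluorescence with signal-to-noise for each printed compound spot.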 To be noted: anti-His Alexa647 antibody binding, higher = more signal.
Assay [2] relates to Human papillomavirus type 1a E7 protein (residues 1-88). Kind of assay: HPV1a E7 small-molecule binders, primary screen, biochemical, small-molecule microarray, residues 1-88, 635 nm (AID 1129). To be noted: small-molecule microarray binding, fluorescence 635 nm; higher = more signal.
Assay [3] concerns the target Focal adhesion kinase 1 (Homo sapiens) (UniProt Q05397). Kind of assay: small-molecule microarray binders of FAK, primary screen, biochemical, 635/667 nm fluorescence, BSA, DTT (AID 1130).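 Further: composite of spot emission at 667 nm and signal to noise over triplicate slides.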 To be noted: PTK2 binding, 635 nm fluorescence, higher = more signal.
Assay [4] deals with Fibrinogen (Alexa647-labelled). Kind of assay: fibrinogen binders on compound microarrays, profiling panel, artefact control for SMM control-protein annotation, biochemical, small-molecule microarray, 635/667 nm fluorescence (AID 1131).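 Further: z-score merges 667 nm fluorescence with per-spot signal-to-noise over triplicate slides.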 To be noted: fibrinogen-A647 binding fluorescence, higher = more signal.
The target in assay [5] is Follistatin (Homo sapiens) (UniProt P19883). Kind of assay: follistatin binders on small-molecule microarrays, primary screen, biochemical, small-molecule microarray, 635/667 nm fluorescence (AID 1132). To be noted: FST binding, 635 nm fluorescence, higher = more signal.
Assay [6] deals with Fibroblast growth factor 2 (Homo sapiens) (UniProt P09038). Nature of the assay: FGF2 binders on small-molecule microarrays, primary screen, biochemical, small-molecule microarray, 635/667 nm fluorescence (AID 1133). To be noted: small-molecule microarray binding, FGF2, fluorescence 635/667; higher = more signal.
Assay [7] is described as follows: mitochondrial membrane potential change in A549 cells, profiling panel, cell-based, JC-1 fluorescence, basal, 24 h, 100 nL (AID 1138).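 Further: A549 lung adenocarcinoma cells under basal conditions with no added stimulus; test concentration not given here.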 To be noted: higher = more signal.
For assay [8], the system named is Lefty1. Nature of the assay: Lefty1 binders on small-molecule microarrays, primary screen, biochemical, small-molecule microarray, 635/667 nm fluorescence (AID 1139). To be noted: small-molecule microarray binding, fluorescence 635/667; higher = more signal.
Assay [9] deals with wheat germ agglutinin (Triticum aestivum), Alexa647-labelled. Kind of assay: wheat germ agglutinin binders on compound microarrays, profiling panel, artefact control for SMM control-protein annotation, biochemical, small-molecule microarray, 635/667 nm fluorescence (AID 1140).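 Further: score merges 667 nm feature emission with signal to noise over triplicate slides.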 To be noted: WGA-A647 binding, 635 nm fluorescence, higher = more signal.
For assay [10], the target named is Luciferin 4-monooxygenase (Photinus pyralis) (UniProt P08659). Nature of the assay: firefly luciferase enzyme inhibitors, primary screen, biochemical, luminescence, purified enzyme, 2006 set (AID 1141).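 Further: cell-free assay with purified firefly luciferase at 100 ng per well in PBS; test concentration not given here.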 To be noted: SteadyGlo luminescence, 30 min, higher = more signal, called active from +8 up or from −8 down.
Assay [11] concerns Wnt5a (protein binding on small-molecule microarray). Nature of the assay: Wnt5a binders on small-molecule microarray, primary screen, biophysical, 635/667 nm fluorescence (AID 1142).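 Further: fluorescence read at 667 nm with signal to noise per printed feature.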 To be noted: 635 nm fluorescence, higher = more signal.
Assay [12] in a line: cell viability in Huh7 cells, primary screen, cytotoxicity control for HCV replication inhibitor project, CellTiter-Glo luminescence, basal, 48 h (AID 1143).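 Further: Huh7 hepatoma cells carrying a hepatitis C replication reporter with no stimulus; test concentration not given here.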 To be noted: Huh7 HCV replicon, higher = more signal, called active from +8 up or from −8 down. Background: ATP-based viability assays read luminescence as a measure of living cells.
Assay [13] is described as follows: P. aeruginosa biofilm formation inhibitors, primary screen, PAO1 strain, BacTiter-Glo luminescence, LB-PBS (AID 1144). To be noted: 12 h, higher = more signal.
Assay [14] is described as follows: CREB reporter modulators without forskolin, primary screen, cell-based, PC12, CRE-LacZ reporter, unstimulated (AID 1145). To be noted: no forskolin, luminescence, 4.5 h, higher = more signal, called active from +8 up or from −8 down.
Assay [15] in a line: CREB reporter modulators under forskolin, primary screen, cell-based, PC12, CRE-LacZ reporter, forskolin-stimulated (AID 1146).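 Further: PC12 cells with 6xCRE LacZ reporter stimulated by forskolin 10 µM; beta-galactosidase reporter signal reflecting CREB driven transcription.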 To be noted: luminescence, 4.5 h, higher = more signal, called active from +8 up or from −8 down.
The target in assay [16] is Streptavidin (Streptomyces avidinii) (UniProt P22629). Nature of the assay: streptavidin binders on small-molecule microarray, primary screen, artefact control for SMM compound annotation, biophysical, 635/667 nm fluorescence (AID 1147).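 Further: signal reflects streptavidin binding to arrayed compounds as a control protein.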 To be noted: streptavidin binding, higher = more signal.
Assay [17] can be described thus: small-molecule binders of probe aInhba, primary screen, biochemical, small-molecule microarray, 635/667 nm fluorescence (AID 1148).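 Further: score merges 667nm spot fluorescence with signal-to-noise for antibody binding to printed compounds.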 To be noted: higher = more signal.
The target of assay [18] is Torsin-1A (Homo sapiens) (UniProt O14656). Kind of assay: torsin A binders from cell lysate, primary screen, small-molecule microarray, wild-type, 635/667 nm (AID 1149). To be noted: COS7 hTOR1A-WT lysate, 635 nm fluorescence, higher = more signal.
For assay [19] the target is unchanged. Kind of assay: small-molecule binders of mutant TOR1A in lysate, primary screen, cell lysate, small-molecule microarray, COS7 lysate, 635/667 nm fluorescence (AID 1150).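 Further: score pools 667 nm emission and signal to noise measuring lysate protein binding.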 To be noted: COS7 hTOR1A mutant lysate, 635 nm fluorescence, higher = more signal.
The subject of assay [20] is Sonic hedgehog protein (Shh). Nature of the assay: small-molecule binders of Shh protein, primary screen, biochemical, small-molecule microarray, 635/667 nm fluorescence (AID 1151).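 Further: Shh protein binding to compounds spotted on small-molecule microarray slides; score combines spot fluorescence intensity with signal-to-noise across triplicate slides.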 To be noted: small-molecule microarray binding, 635 nm fluorescence; higher = more signal.

Each structure is given as a SMILES string. Activity calls are given as the source filed them. Unless noted, how the calls were made is not given here.

Chain of Focal adhesion kinase 1 (Homo sapiens) (Q05397 whole entry, looked up): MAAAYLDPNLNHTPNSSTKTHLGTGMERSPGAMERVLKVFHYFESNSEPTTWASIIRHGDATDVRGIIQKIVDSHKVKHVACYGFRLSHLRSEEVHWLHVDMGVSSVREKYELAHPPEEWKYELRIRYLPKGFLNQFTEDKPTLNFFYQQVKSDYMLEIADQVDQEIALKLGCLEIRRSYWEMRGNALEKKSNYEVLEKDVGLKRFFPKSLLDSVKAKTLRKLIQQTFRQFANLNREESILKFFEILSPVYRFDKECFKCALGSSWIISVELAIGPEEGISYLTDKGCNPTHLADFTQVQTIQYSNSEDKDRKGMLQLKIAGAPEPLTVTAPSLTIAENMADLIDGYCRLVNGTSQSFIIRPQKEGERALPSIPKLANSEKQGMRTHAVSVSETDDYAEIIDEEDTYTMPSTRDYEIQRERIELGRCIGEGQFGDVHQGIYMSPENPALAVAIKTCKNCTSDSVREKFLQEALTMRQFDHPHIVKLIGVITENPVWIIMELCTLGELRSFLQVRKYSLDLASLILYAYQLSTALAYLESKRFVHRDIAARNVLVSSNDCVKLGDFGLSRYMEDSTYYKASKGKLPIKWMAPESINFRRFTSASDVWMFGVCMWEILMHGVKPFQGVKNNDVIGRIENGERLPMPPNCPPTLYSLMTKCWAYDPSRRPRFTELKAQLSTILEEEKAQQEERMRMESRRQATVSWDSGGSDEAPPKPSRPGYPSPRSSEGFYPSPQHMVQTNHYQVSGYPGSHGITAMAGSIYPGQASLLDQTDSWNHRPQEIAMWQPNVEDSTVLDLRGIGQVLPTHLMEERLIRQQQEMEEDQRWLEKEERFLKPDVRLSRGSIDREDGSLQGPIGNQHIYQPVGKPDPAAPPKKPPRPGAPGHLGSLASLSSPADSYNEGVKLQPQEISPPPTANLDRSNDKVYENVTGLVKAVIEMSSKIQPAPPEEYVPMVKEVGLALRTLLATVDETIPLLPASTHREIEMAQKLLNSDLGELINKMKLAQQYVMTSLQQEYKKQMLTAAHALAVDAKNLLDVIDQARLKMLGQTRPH
Chain of Streptavidin (Streptomyces avidinii) (P22629 whole entry, looked up): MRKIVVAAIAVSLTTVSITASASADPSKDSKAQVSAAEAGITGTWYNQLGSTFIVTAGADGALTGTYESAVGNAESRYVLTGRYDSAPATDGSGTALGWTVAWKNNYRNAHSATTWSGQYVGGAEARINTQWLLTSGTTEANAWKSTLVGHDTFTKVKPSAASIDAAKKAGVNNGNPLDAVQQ
Chain of Fibroblast growth factor 2 (Homo sapiens) (P09038 whole entry, looked up): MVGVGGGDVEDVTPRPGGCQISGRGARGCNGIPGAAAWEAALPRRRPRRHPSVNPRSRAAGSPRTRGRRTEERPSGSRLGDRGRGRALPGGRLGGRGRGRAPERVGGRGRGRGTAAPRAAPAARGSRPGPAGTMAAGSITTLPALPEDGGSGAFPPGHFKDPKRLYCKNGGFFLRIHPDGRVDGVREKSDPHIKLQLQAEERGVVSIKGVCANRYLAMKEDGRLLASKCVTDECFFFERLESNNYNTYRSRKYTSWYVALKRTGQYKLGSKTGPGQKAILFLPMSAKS
Chain of Torsin-1A (Homo sapiens) (O14656 whole entry, looked up): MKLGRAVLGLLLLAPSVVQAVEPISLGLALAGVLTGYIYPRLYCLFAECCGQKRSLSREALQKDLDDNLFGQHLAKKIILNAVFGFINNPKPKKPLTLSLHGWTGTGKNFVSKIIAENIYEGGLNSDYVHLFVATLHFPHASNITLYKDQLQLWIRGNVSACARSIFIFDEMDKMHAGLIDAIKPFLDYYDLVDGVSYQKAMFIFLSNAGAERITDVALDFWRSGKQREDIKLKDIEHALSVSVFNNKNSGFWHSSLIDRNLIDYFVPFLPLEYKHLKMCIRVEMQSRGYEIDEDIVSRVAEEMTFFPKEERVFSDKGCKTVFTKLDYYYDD
Chain of Luciferin 4-monooxygenase (Photinus pyralis) (P08659 whole entry, looked up): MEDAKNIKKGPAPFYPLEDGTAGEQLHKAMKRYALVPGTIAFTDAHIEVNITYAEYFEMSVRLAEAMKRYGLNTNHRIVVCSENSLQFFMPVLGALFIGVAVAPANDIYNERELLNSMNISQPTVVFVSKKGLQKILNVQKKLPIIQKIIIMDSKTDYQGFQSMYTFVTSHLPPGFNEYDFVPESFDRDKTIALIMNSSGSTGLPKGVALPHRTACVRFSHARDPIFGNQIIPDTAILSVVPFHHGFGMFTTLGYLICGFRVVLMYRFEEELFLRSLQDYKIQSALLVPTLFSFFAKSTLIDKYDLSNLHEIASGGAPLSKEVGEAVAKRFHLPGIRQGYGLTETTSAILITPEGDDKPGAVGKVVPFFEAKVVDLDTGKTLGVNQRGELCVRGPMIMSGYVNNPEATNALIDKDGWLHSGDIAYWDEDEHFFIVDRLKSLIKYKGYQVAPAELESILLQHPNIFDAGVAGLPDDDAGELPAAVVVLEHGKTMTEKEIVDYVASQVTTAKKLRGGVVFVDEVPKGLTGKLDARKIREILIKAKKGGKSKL
Chain of Follistatin (Homo sapiens) (P19883 whole entry, looked up): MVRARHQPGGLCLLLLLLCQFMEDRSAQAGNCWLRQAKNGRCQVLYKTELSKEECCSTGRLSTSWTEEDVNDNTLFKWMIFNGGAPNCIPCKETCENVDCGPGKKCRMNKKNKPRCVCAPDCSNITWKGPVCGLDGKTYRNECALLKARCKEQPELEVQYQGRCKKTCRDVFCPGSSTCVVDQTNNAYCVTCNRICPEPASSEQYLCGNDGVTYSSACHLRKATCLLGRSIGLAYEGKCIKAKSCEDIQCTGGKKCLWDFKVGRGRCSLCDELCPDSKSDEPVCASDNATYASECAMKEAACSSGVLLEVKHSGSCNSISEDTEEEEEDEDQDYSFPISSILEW

Regarding `C=CCOC(=O)[C@H]1[C@@H]2C(=O)O[C@@H](c3ccccc3)[C@@H](c3ccccc3)N2[C@@H](c2ccc(OCCOC(=O)[C@@H]3C[C@@H]4C(=O)NCC(=O)N4[C@@H]3c3ccc(O)cc3)cc2)[C@]12C(=O)Nc1ccc(I)cc12`, the composite z-score in assay [1] was determined as 1.59; in assay [2], 1.22; in [3], 2.17; in [4], 0.597; in assay [5], 1.41; in assay [6] it was 1.65. The composite z-score in assay [8] was 1.24; in [9] it was 0.763; in assay [11], 1.07; in [16], 0.205; in [17], -0.125; in assay [18], 1.02. Moreover, the composite z-score worked out at 1.18 in [19] and 2.04 in [20]. Besides, the z-score in assay [7] was -1.17; in assay [10] it was -0.978 (inactive); in assay [12], 0.586 (inactive); in assay [13], 0.183 (inactive); in assay [14], 0.0003 (inactive); in [15], -0.53 (inactive).
Consider `Cc1cc(C)c(C(O)C2C=CC3C(=O)NC(=O)C3N2Nc2ccccn2)c(C)c1` (stereo not given), for which the composite z-score is 0.735 in assay [1]; 1.03 in assay [2]; 0.471 in [3]; 0.925 in assay [4]; 1.11 in assay [5]; -0.719 in assay [6]. Further, the composite z-score in [8] is 0.0668; in assay [9] it was 0.994; in assay [11], -0.265; in [16], 0.545; in [17], 0.0599; in assay [18] it was -0.145. The composite z-score in assay [19] is 0.736; in [20] it was -0.095. The z-score was 0.513 in assay [7]; -1.56 (inactive) in [10]; 0.882 (inactive) in [12]; -0.644 (inactive) in [13]; -0.14 (inactive) in [14]; -0.0376 (inactive) in assay [15].
As to `COC(=O)[C@@]1(Cc2ccc(F)cc2)[C@H]2c3cc(C(=O)N4CCCC4)n(CCc4ccc(OC)c(Br)c4)c3C[C@H]2CN1C(=O)c1ccccc1`, the composite z-score was 2.45 in [1]; 1.22 in assay [2]; 1.32 in assay [3]; 0.831 in assay [4]; 1.08 in assay [5]; -0.705 in [6]. The composite z-score is 0.265 in assay [8]; 1.38 in assay [9]; 0.375 in [11]; 2.46 in assay [16]; 0.431 in [17]; 0.17 in [18]. The figures for the composite z-score in assay [19] and in assay [20] were 0.858 and -0.328, respectively. Also, the z-score was -1.58 in [7]; -0.0863 (inactive) in assay [10]; -3.82 (inactive) in [12]; 0.839 (inactive) in [13]; 0.0109 (inactive) in [14]; -1.14 (inactive) in assay [15].
`CC(C)(C)OC(=O)CC[C@]1(C(=O)NCC(O)CO)N=C(c2ccc(OCCCO)cc2)O[C@H]1c1ccccc1CN=[N+]=[N-]` (stereo not given in full): the composite z-score in assay [1] is 2.31; in [2], 0.705; in assay [3], -0.0371; in assay [4], 1.03; in assay [5] it was 0.662; in assay [6], 0.703. The composite z-score in assay [8] is -0.637; in assay [9], 0.959; in [11], 0.921; in [16], 1.63; in assay [17], 0.496; in assay [18], 0.399. Further, the composite z-score is 2.06 in assay [19] and -0.535 in assay [20]. Besides, the z-score was -0.101 in assay [7]; -0.718 (inactive) in assay [10]; 0.168 (inactive) in [12]; -1.35 (inactive) in assay [13]; 0.0594 (inactive) in [14]; -0.209 (inactive) in [15].
As for `O=c1cccc(-c2ccc3ccccc3c2)o1`, the composite z-score in [1] was -0.829; in assay [2] it was -0.788; in assay [3], -0.179; in assay [4] it was -0.656; in assay [5] it was 0.305; in [6] it was -0.276. Besides, the composite z-score is -0.123 in assay [8]; -0.276 in assay [9]; -0.0955 in assay [11]; 0.351 in assay [16]; -0.025 in assay [17]; -0.0735 in [18]. The composite z-score was -0.0223 in [19] and 0.27 in assay [20]. In addition, the z-score in [7] was 1.14; in [10] it was -2.88 (inactive); in [12], -2.3 (inactive); in assay [13], 0.787 (inactive); in assay [14] it was 0.425 (inactive); in assay [15], 0.0815 (inactive).
